Compound activity: PubChem BioAssay, National Center for Advancing Translational Sciences (NCATS)
The list is not random: actives were taken first. Their share in the collection is about 4.7%.
D1 potentiator = Potentiators of Human D1 Dopamine Receptor: qHTS; D(1A) dopamine receptor (Homo sapiens), P21728; HEK293 TREx D1 cells, calcium flux, dopamine EC20 potentiation; potentiation, % at 10 µM; actives 0.036% (n = 360,000); AID 504651, 2011; in the data active means potentiation above about 30%
TRHR ag = qHTS for Small Molecule Agonists and Allosteric Enhancers of Human TRH Receptor: Primary Screen for Agonists; Thyrotropin-releasing hormone receptor (Homo sapiens), P34981; TRHR cells, calcium flux fluo-8, FDSS agonist mode; activation, % at 2 µM; actives 0.18% (n = 360,000); AID 493084, 2011
Target sequence (P34981 whole entry, looked up): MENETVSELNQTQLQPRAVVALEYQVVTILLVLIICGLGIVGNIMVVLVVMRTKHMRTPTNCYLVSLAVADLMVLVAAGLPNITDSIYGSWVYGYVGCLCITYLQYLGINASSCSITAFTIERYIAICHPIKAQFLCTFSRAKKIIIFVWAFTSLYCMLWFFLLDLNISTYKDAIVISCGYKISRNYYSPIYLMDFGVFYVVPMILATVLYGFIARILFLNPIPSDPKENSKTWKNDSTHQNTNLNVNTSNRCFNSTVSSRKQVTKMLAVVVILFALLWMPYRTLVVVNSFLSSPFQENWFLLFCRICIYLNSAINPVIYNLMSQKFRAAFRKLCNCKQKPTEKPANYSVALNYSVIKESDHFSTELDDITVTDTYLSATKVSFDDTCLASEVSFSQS
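TRHR-expressing cells, plated overnight in medium with 10% serum, were loaded with fluo-8 calcium dye at room temperature. After a 10 s baseline, library compound was pin-added and calcium release was recorded kinetically (ex 480/em 530) as agonist response.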
TRHR PAM = qHTS for Small Molecule Agonists and Allosteric Enhancers of Human TRH Receptor: Primary Screen for Enhancers | TRHR cells, fluo-8 calcium fluorescence, EC20 TRH enhancement | enhancement, % at 2 µM | actives 0.66% (n = 360,000) | AID 493056, 2011; in the data active means enhancement above about 30%
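Enhancer read-out: after compound pinning and an initial kinetic agonist-mode read, an EC20 of TRH (10 nM final) was injected and fluo-8 calcium signal (Ex 480/Em 530) followed at 1 s/cycle for 100 cycles in TRHR-expressing cells.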
D1 agonist = Allosteric Agonists of the Human D1 Dopamine Receptor: qHTS. activation, % at 2 µM. D(1A) dopamine receptor (Homo sapiens), P21728. actives 1% (n = 360,000). HEK293 T-REx D1 cells, calcium flux, agonist mode
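Tetracycline-induced HEK293 TREx D1 cells, force-coupled to calcium signalling, were dye-loaded with a no-wash calcium kit. Compound was pin-added after a 10 s baseline. Fluorescence was read kinetically at 1 cycle/s for 180 s, with calcium rises flagged as agonism.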
D1 antagonist = Antagonist of Human D 1 Dopamine Receptor: qHTS; D(1A) dopamine receptor (Homo sapiens), P21728; HEK293 TREx D1 cells, calcium flux, dopamine EC80; active compounds read low; activity change, negative = inhibition, % at 10 µM; actives 3.2% (n = 360,000); AID 504652, 2011; in the data active means activity change below about -30%
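Tetracycline-induced HEK293 T-REx cells with force-coupled D1 receptor were loaded with a no-wash calcium dye. Compound was added after a 10 s baseline and read kinetically for 180 s; EC80 dopamine was then added and calcium flux followed another 180 s.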
Each line names hits and unclear results; the compound was inactive in the other large screens; ! = repeats disagree. Unless noted, no stated cut-off is given here; in the data, active means activation above about 30%; inactive means the rest.

CC1CCN(C2CCN(C(=O)c3ccccc3F)CC2)CC1	D1 antagonist -81.9
CCN1C(=O)C(CC(=O)Nc2ccc(F)cc2)N(Cc2ccco2)C1=S (stereo unspecified)	none
CCc1c(C)sc(NC(=O)CN2CCN(C(=O)c3ccco3)CC2)c1C(=O)OC	D1 agonist 59
CCOC(=O)c1ccc(NC(=O)Cn2nc(C)c3nn(-c4ccc(Cl)cc4)c(C)c3c2=O)cc1	TRHR PAM 34.2
CC(C)(C)NC(=O)CSC(=Nc1cccc(F)c1)NC#N	D1 antagonist -39.7
O=C(COc1ccccc1-c1nc(-c2ccccc2)no1)Nc1cccc([N+](=O)[O-])c1	none
OCCN(CCO)c1nc(N2CCCCC2)c2nc(N(CCO)CCO)nc(N3CCCCC3)c2n1	TRHR ag 106.3, D1 agonist 318.5, D1 antagonist -39.0
CCOC(=O)c1ccc(NC(=O)CC2C(=O)N(c3cccc(OC)c3)C(=O)N2Cc2ccc(OC)cc2)cc1 (stereo unspecified)	none
Cc1cccc(CCNC(=O)c2nc(-c3ccc(Cl)cc3)n3c2CCCCC3)c1	none
O=C(Nc1ccc2oc(-c3ccccc3F)nc2c1)c1ccccc1Cl	D1 antagonist -48.5
CCN(CC(=O)Nc1cc(OC)ccc1OC)Cc1nc2ccccc2c(=O)[nH]1	D1 antagonist -39
CCC(=O)N1CCN(c2ccc(NC(=O)COc3ccccc3Cl)cc2)CC1	none
Cc1nn(C)c(C(=O)NCc2ccc(Cl)cc2)c1Cl	D1 antagonist -63
O=C(NNC(=O)c1ccncc1)Nc1cccc(C(F)(F)F)c1	none
COc1cccc(NC(=S)N(CCC(C)C)C(C)c2ccncc2)c1 (stereo unspecified)	none
COc1ccc(C(=O)NCc2nnc(SCC(=O)N3CCc4ccccc43)n2Cc2ccccc2)cc1	D1 antagonist -30
CCS(=O)(=O)c1ncc(N(Cc2cccc(F)c2)Cc2ccco2)c(C(=O)Nc2ccccc2Cl)n1	none
CSc1ccc(COC(=O)c2cc([N+](=O)[O-])ccc2N2CCOCC2)cc1	none
CC(C)(C)c1ccc(OCC(=O)NC(Cc2c[nH]c3ccccc23)C(=O)O)cc1 (stereo unspecified)	D1 agonist 49
COc1ccc(OC)c(CNc2ccc([N+](=O)[O-])cc2C)c1	D1 antagonist -37
COCCNS(=O)(=O)c1cc(OC)ccc1OC	none (no result: D1 antagonist)
Cc1ccc(S(=O)(=O)Nc2cc(-c3ccccc3)nn2C)cc1	none
CCc1ccc(N2CCN(CCNC(=O)Nc3ccc(OC)cc3)CC2)cc1	none
Cc1ccc(NC(=O)c2sc3ncn(Cc4cccc(F)c4)c(=O)c3c2C)c(Br)c1	none
Cc1ccc(Cn2nc(C)c(NC(=O)c3nn(C)cc3Cl)c2C)cc1	none
COc1ccc(NC(=O)c2ccco2)cc1NC(=O)c1cccc(C)c1OC	D1 antagonist -31
N#CNC(=Nc1ccccc1)SCc1ccc(C(=O)O)cc1	none
COc1ccc(-c2cc(C(=O)Nc3c(C)nn(Cc4ccccc4Cl)c3C)no2)cc1OC	D1 antagonist -40
Cc1ccc(-n2nc3c(c2NC(=O)c2ccco2)CS(=O)(=O)C3)c(C)c1	none
Cc1ccsc1/C=N/NC(=O)c1nnn(-c2nonc2N)c1-c1ccc2c(c1)OCO2	none
CNc1nc(Oc2ccc(=O)n(C)n2)nc(N2CCOCC2)n1	D1 antagonist -31!
COc1ccc(C(CCNCc2ccc(F)cc2)c2ccc(F)cc2)cc1 (stereo unspecified)	D1 agonist 45.9
O=C(CSc1nnc(-c2ccncc2)o1)NC1C2CC3CC(C2)CC1C3 (stereo unspecified)	TRHR PAM 31
CC(=O)c1cccc(NC(=O)COC(=O)CCc2ccc(S(=O)(=O)N3CCOCC3)cc2)c1	none
CC1(C)C=C(c2ccc(C=O)s2)CC(C)(C)N1	none
CC(C)CNc1nc(NC(C)(C)C)nc(Oc2ccc(=O)n(-c3ccccc3)n2)n1	none
COc1cc(C(=O)Nc2ccc3nc(N4CCOCC4)sc3c2)cc(OC)c1OC	none
CC(=O)Nc1ccc(Nc2cc(C)nc3c(-c4ccccc4)cnn23)cc1	D1 antagonist -40
COc1cc(Cl)c(C)cc1NC(=O)C(OC(=O)CNC(=O)c1ccccc1)c1ccccc1 (stereo unspecified)	none
Cc1nnc2sc(SCc3ccccc3)nn2c1=O	TRHR PAM 34
Cc1ccc(-n2c(SCC(=O)N3CCCc4ccccc43)nc3c([nH]c4ccccc43)c2=O)cc1	none
CC1=C(C(=O)OCC(C)C)C(c2ccccc2Cl)NC(=O)N1C (stereo unspecified)	none (no result: D1 potentiator)
CCC(C(=O)Nc1ccc(F)cc1F)n1nc(-c2ccccc2)c2c(c1=O)CCCC2 (stereo unspecified)	none
Cc1cc(=O)oc2c3c(cc(OCC(=O)NCc4ccccc4)c12)OC(C)(C)CC3	D1 antagonist -32
Cc1cc(C(=O)NCc2ccccc2C)c2c(C)nn(-c3cccc(F)c3)c2n1	D1 antagonist -46.1
COCCCNCCOc1ccccc1-c1ccccc1	D1 antagonist -44
O=C(NCc1ccccc1Br)c1cccc2c1C(=O)c1ccc(N3CCOCC3)cc1S2(=O)=O	D1 agonist 37
Cc1ccc(C)n1C1CCS(=O)(=O)C1 (stereo unspecified)	none
